From PubChem BioAssay come the findings set out here.

Records with an inconclusive call do not appear. Active and inactive are the calls of the source. Cut-off read from the data, not from the text of the source, unless noted: active = response above about 15%; inactive = the rest.

Assay [1] in a line: yeast TOR pathway RPL19A-GFP modulators, primary screen, cell-based, S. cerevisiae, multiplex flow cytometry (AID 1862; in the data active = percent of DMSO control GFP below about 86%;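 note: lower values mimic rapamycin by blocking the RPL19A rise seen in DMSO cells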). Particulars: S. cerevisiae RPL19A-GFP strain, flow cytometry fluorescence, 3 h; at 10 µM; stronger effect = lower value.
The nature of assay [2]: modulators of MEP2-GFP levels in yeast, primary screen, S. cerevisiae, multiplex flow cytometry (AID 1867;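 active = GFP response, as percent of the DMSO control, above the screen-wide mean plus 3 SD, about 139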;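 note: median GFP channel fluorescence of barcode-gated MEP2-GFP cells measured by flow cytometry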). The conditions noted are these: S. cerevisiae MEP2-GFP strain, 3 h, at 10 µM, stronger effect = higher value, 100% means same as DMSO wells.
Assay [3] can be described thus: modulators of CIT2-GFP expression in yeast, primary screen, S. cerevisiae, GFP fusion, multiplex flow cytometry (AID 1870;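 active = percent response above a set limit, the screen-wide mean plus 3 SD, cut at about 130% in these data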;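 note: barcoded CIT2-GFP strain pooled with four other GFP strains with rapamycin as positive control; median GFP fluorescence per well over plate mean of DMSO wells so 100% = DMSO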). Particulars: 3 h, at 10 µM, stronger effect = higher value.
The nature of assay [4]: modulators of LAP4-GFP expression in yeast, primary screen, S. cerevisiae, multiplex flow cytometry (AID 1873;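 active = GFP signal, as percent of the solvent control, above the screen mean plus 3 SD, about 149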). The conditions noted are these: 3 h, at 10 µM, stronger effect = higher value.
The nature of assay [5]: modulators of AGP1-GFP expression in yeast TOR pathway, primary screen, cell-based, multiplex flow cytometry, S. cerevisiae (AID 1887;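 active = GFP signal above the screen-wide mean plus 3 SD, that is over about 124.5% of the solvent control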;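 note: AGP1-GFP fusion strain of S. cerevisiae within a five-strain barcoded multiplex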). The conditions noted are these: 3 h, at 10 µM, stronger effect = higher value.
Assay [6] in a line: inhibitors of CD8+ T cell-vesicle binding, pilot screen, LFA-1/ICAM-1 modulator project, MLPCN validation set, flow cytometry (AID 2523;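 active = response below a set limit, under 55% cells CD8-positive and vesicle-bound, and CD8 cells' 90th-percentile brightness under 279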;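 for vesicle binding response: mean PE anti-B7-1 fluorescence of CD8+ cells relative to row control; 100% = QL9-loaded vesicles with DMSO vehicle in the same plate row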). The conditions noted are these: 2C mouse CD8+ T cells, at 7 µM, stronger effect = lower value; double positive events: measured here: CD8+/vesicle+ event percentage.
In assay [7] the target is Integrin beta-1 (Homo sapiens) + Integrin alpha-4 (Homo sapiens) (UniProt P13612+P05556). The assay can be described thus: inhibition of HUTS-21 binding to VLA-4, pilot screen, VLA-4 allosteric modulator project, U937 cells, HUTS-21 mAb, flow cytometry, validation set (AID 2674;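 active = inhibition above 50%, about 3 SD of the validation set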;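 note: antibody binding induced by the VLA-4 ligand LDV present at three times its Kd; 0% = LDV ligand with antibody and no compound and 100% = antibody without LDV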). Particulars: HUTS-21 LIBS mAb binding, at 6.7 µM, stronger effect = higher value, binding induced by LDV ligand.

A short description of assay [8]: superoxide lowering in aged yeast cells, pilot screen, validation compound set (AID 2706;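 active = superoxide response below 65% of plate, a cut near 3 SD across the whole screen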;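 note: yeast exposed to compound for one week at 30 degrees C before staining; 100% = mean of all compound wells on the same plate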). The conditions noted are these: S. cerevisiae aging, superoxide DHE fluorescence; at 10 µM; stronger effect = lower value.
For assay [9], the target named is Beta-adrenergic receptor kinase 1 (Homo sapiens) (UniProt P25098). The assay can be described thus: GRK2 binders displacing RNA aptamer, biochemical, validation, human GRK2, bead flow cytometry (AID 488806;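 active = aptamer binding inhibition above 30%, about 3 SD of noise from non-fluorescent compounds; inactive = inhibition at or below 30%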). The conditions noted are these: bead-bound GRK2, FAM-aptamer displacement, at 10 µM, stronger effect = higher value.
Assay [10] concerns the target Beta-2 adrenergic receptor (Homo sapiens) (UniProt P07550). The assay can be described thus: beta2AR agonists driving receptor internalization, pilot screen, cell-based, FAP fluorogen, flow cytometry, validation set (AID 504459;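 active = percent response above 42, roughly 3 SD of non-fluorescent test compounds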;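 note: agonist-driven loss of surface beta2AR via internalization measured by FAP dye flow cytometry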). The conditions noted are these: Am2.2-beta2AR cells, FAP surface receptor flow cytometry; at 10 µM; stronger effect = higher value.
Assay [11] addresses AP-2 complex subunit beta (Homo sapiens) (UniProt P63010). The assay can be described thus: inhibitors of arrestin peptide binding to AP2, pilot screen, biochemical, validation set, GST-AP2 beads, flow cytometry (AID 504541;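 active = inhibition above 54%, about 3 SD of non-fluorescent compounds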;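 note: AP2 carries R879A mutation and is captured from E. coli lysate; bead-bound FITC arrestin peptide fluorescence measuring arrestin peptide binding to AP2; 0% = DMSO wells and 100% = excess unlabeled arrestin peptide control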). Particulars: FITC arrestin peptide, at 10 µM, stronger effect = higher value, AP2 beta2 appendage fragment, R879A mutant.
Assay [12] is described as follows: yeast V-ATPase proton transport modulators, S. cerevisiae, pHLuorin, HTS validation (AID 504600).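 Note: plate controls were DMSO for no effect and reference compound for full effect.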 The conditions noted are these: S. cerevisiae pHLuorin cytosolic pH, at 10 µM, stronger effect = higher value.
Assay [13] deals with anti-desmoglein-3 scFv antibody binding to human DSG3. The assay can be described thus: inhibitors of anti-DSG3 scFv binding to DSG3, pilot screen, biochemical, validation compound set, bead-based, flow cytometry (AID 588368;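 active = binding below the plate cutoff, the plate median minus 3 SD, with a reading above zero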;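 note: signal is the median channel fluorescence of bead-bound GFP antibody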). The conditions noted are these: Protein G beads, DSG3-Fc, scFv-GFP binding, at 10 µM, stronger effect = lower value.
Assay [14] is described as follows: inhibitors of fungal efflux pumps CDR1, CDR2, MDR1, pilot screen, validation compound set, multiplex, phenotypic (AID 588506;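 active = efflux inhibition above 0.42, the validation set average plus 4 SD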;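 note: Nile Red retained in cells so higher fluorescence means more efflux inhibition; 0 = negative control wells and 1 = enniatin B 25 µM full block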). The conditions noted are these: S. cerevisiae pump-expressing triplex, Nile Red efflux flow cytometry; at 10 µM; stronger effect = higher value; the pumps come from Candida albicans.
The target in assay [15] is ATP-binding cassette sub-family B member 6 (Homo sapiens) (UniProt Q9NP58). The experiment in a line: ABCB6 transporter inhibitors, pilot screen, K562-ABCB6 cells, flow cytometry, validation set (AID 588550;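 active = inhibition above the screen-wide mean plus 3 SD, about 51%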;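 note: 0% = DMSO wells and 100% = benzethonium chloride 70 µM positive control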). Particulars: K562-ABCB6 porphyrin accumulation, 1 h, at 10 µM, stronger effect = higher value.
Assay [16] can be described thus: promoters of myeloid differentiation in arrested cells, primary screen, cell-based, GFP/MAC1 double positive, flow cytometry, validation set (AID 588685;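 active = differentiation response of at least 50%, scaled between solvent and reference control, from cells with both markers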;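 note: compound exposure lasts four days before antibody staining and flow analysis; 0% = DMSO wells and 100% = 5 µM fulvestrant positive control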). Particulars: ER-HoxA9 marrow cells, stronger effect = higher value, normalized: vehicle 0, fulvestrant 100.

AP-2 complex subunit beta (Homo sapiens), sequence (P63010 whole entry, looked up, the tested form may be a part, one chain of several): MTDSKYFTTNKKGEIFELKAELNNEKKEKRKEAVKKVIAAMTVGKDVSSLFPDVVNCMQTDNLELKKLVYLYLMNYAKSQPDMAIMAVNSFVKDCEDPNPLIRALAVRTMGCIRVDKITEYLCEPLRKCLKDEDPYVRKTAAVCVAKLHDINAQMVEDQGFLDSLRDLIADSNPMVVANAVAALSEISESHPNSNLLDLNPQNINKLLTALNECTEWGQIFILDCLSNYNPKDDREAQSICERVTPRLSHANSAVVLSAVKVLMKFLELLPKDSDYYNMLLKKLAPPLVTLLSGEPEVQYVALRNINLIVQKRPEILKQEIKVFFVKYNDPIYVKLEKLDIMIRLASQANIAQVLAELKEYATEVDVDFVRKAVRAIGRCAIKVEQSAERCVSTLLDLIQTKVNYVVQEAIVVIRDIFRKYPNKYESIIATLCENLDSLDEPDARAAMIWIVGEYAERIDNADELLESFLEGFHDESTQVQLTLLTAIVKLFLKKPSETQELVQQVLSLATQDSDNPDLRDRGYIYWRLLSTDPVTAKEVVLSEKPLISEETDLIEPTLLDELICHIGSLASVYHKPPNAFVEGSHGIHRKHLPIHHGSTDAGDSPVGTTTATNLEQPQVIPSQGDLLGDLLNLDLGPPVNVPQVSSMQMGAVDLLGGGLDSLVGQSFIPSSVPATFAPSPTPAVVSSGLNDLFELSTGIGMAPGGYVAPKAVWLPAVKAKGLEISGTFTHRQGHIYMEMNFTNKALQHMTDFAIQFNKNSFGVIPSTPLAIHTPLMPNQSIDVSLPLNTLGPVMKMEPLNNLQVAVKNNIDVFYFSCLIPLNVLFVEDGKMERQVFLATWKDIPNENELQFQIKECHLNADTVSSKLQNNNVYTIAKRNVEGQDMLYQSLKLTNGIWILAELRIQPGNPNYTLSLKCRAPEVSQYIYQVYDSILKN
Integrin beta-1 (Homo sapiens) + Integrin alpha-4 (Homo sapiens), sequence (P05556 whole entry, looked up): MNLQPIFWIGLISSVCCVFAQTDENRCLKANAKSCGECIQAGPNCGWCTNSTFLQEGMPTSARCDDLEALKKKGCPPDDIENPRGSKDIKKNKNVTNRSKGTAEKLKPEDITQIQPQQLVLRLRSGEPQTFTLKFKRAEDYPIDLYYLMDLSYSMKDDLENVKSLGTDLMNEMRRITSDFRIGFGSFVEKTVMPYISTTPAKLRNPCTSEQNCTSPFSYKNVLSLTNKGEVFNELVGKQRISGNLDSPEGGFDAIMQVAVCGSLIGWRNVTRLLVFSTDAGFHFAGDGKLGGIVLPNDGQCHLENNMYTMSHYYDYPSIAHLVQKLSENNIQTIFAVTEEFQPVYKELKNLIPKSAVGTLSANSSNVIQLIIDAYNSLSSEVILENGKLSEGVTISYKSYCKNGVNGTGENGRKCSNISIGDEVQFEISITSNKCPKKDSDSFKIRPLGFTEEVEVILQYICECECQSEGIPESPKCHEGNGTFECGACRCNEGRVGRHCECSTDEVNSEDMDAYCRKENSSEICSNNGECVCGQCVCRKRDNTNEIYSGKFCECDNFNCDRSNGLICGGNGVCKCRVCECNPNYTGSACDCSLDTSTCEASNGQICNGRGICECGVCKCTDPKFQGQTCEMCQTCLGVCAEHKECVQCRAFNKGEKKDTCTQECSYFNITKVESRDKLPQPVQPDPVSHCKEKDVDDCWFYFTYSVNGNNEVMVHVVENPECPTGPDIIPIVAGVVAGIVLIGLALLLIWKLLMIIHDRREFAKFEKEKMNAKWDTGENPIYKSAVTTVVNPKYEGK
Integrin beta-1 (Homo sapiens) + Integrin alpha-4 (Homo sapiens), sequence (P13612 whole entry, looked up): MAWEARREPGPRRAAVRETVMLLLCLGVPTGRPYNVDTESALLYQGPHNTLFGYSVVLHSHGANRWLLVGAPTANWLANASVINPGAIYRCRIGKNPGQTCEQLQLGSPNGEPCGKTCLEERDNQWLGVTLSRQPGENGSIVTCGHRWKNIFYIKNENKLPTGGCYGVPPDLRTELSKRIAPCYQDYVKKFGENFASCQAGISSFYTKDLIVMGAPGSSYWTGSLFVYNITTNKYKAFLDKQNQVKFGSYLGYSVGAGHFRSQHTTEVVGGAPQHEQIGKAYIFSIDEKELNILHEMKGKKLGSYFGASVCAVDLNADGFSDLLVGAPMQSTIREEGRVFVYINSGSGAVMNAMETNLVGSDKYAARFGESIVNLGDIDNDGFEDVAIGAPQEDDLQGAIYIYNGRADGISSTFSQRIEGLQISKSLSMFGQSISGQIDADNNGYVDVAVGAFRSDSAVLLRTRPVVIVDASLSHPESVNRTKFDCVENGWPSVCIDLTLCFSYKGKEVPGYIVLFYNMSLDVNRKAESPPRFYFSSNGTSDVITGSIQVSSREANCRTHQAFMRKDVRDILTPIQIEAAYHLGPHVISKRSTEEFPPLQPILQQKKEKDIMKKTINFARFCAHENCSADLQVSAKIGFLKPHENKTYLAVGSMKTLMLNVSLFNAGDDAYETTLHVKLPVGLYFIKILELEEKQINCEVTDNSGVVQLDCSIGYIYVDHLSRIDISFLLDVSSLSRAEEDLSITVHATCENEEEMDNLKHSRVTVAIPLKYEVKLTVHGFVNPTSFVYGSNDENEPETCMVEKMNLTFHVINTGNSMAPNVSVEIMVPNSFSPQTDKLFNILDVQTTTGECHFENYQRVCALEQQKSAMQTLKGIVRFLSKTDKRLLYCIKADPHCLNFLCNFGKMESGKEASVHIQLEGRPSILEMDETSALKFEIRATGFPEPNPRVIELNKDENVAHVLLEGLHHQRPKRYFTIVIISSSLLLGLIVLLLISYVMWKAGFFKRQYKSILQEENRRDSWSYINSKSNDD
ATP-binding cassette sub-family B member 6 (Homo sapiens), sequence (Q9NP58 whole entry, looked up): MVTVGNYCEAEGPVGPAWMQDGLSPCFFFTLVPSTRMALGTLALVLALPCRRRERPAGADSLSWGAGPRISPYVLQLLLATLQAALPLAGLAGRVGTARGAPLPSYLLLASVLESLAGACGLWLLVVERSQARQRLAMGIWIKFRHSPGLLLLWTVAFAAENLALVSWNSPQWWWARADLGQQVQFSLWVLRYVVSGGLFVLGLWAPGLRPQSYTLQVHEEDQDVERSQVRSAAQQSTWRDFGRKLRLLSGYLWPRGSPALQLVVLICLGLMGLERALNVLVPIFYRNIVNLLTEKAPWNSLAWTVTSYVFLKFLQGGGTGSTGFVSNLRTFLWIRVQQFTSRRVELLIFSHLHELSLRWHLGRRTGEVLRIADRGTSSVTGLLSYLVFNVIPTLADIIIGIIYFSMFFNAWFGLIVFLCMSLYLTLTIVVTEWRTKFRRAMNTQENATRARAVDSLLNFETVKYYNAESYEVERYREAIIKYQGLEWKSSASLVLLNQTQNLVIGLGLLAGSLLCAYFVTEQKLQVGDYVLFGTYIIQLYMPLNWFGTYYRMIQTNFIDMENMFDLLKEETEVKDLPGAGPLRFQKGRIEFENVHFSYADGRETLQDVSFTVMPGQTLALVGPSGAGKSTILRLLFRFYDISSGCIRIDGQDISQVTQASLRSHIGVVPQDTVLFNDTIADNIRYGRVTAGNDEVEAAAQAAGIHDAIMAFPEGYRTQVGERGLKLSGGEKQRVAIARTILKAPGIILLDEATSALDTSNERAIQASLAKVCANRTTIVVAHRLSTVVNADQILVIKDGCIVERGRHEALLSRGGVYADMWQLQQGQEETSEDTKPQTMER
Beta-2 adrenergic receptor (Homo sapiens), sequence (P07550 whole entry, looked up): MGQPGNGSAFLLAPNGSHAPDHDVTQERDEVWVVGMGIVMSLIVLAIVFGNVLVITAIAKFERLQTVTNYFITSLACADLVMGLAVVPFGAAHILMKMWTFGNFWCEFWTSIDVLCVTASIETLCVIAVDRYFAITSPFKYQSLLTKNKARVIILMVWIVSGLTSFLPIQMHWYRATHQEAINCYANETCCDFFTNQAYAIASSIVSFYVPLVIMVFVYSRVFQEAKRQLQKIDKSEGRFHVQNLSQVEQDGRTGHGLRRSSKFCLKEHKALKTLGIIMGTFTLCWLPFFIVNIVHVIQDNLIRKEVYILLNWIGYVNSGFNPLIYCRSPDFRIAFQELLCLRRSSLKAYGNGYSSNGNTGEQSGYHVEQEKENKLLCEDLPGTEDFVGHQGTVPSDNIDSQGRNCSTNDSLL
Beta-adrenergic receptor kinase 1 (Homo sapiens), sequence (P25098 whole entry, looked up): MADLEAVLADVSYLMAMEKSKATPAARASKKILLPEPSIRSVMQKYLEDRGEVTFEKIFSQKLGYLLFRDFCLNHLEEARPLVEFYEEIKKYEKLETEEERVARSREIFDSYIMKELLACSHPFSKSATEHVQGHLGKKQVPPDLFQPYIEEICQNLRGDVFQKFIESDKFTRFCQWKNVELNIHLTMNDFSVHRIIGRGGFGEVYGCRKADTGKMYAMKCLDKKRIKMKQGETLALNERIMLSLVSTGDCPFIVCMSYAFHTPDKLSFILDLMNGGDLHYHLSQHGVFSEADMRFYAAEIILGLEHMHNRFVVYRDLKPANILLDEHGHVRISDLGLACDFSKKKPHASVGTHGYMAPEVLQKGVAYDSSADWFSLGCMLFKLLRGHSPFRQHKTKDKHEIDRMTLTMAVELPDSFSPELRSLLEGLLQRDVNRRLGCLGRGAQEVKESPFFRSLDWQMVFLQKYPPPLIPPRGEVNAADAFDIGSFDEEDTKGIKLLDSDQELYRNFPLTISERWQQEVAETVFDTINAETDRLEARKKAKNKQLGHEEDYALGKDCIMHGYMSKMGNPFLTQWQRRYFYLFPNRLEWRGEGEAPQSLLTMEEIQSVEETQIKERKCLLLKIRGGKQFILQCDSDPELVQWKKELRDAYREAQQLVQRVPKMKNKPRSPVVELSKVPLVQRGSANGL

On to `COc1ccc(-c2coc3c(CN4CCOCC4)c(O)ccc3c2=O)cc1`, for which the percent of DMSO control GFP in assay [1] was 105% (inactive). For the same compound, the values for the GFP response vs DMSO in [2] and in [4] were 99.7% (inactive) and 93.7% (inactive), respectively. For the same compound, the percent response of DMSO control in [3] was 109% (inactive). In addition, in assay [5], the GFP response, % of DMSO was 105% (inactive). Also, the double positive events in [6] is 57.5%. The vesicle binding response in assay [6] is 118% (inactive). Further, the inhibition in assay [7] is -5.11% (inactive); in assay [11], 55.9% (active); in assay [15] it was -5% (inactive). Also, the superoxide response (% of plate) in [8] is 103% (inactive). Besides, the aptamer binding inhibition in assay [9] is -6% (inactive). The response in assay [10] was -34.4% (inactive); in assay [12], -2.03% (inactive). In addition, in assay [13], the binding (% of control) is 103% (inactive). For the same compound, the efflux inhibition (fraction of control) in assay [14] was 0.31 (inactive). Besides, the differentiation response in [16] was -3.11% (inactive).

Consider `CCCCCC(=O)O[C@]1(C(C)=O)CC[C@H]2[C@@H]3CCC4=CC(=O)CC[C@]4(C)[C@H]3CC[C@@]21C`, for which the percent of DMSO control GFP in assay [1] was 98.9% (inactive). Also, the GFP response vs DMSO in assay [2] is 95.6% (inactive); in assay [4], 108% (inactive). The percent response of DMSO control in assay [3] was 94.5% (inactive). Further, the GFP response, % of DMSO in assay [5] is 98.1% (inactive). The same compound showed a double positive events in [6] of 60%. The vesicle binding response in assay [6] is 153% (inactive). In addition, the figures for the inhibition in assay [7], in assay [11] and in assay [15] were -17.2% (inactive), 18.3% (inactive) and 2% (inactive), respectively. Further, in assay [8], the superoxide response (% of plate) was 105% (inactive). Also, in assay [9], the aptamer binding inhibition is 0% (inactive). Moreover, the response in assay [10] was 6.12% (inactive); in assay [12], -0.4% (inactive). Also, the binding (% of control) in [13] was 105% (inactive). The efflux inhibition (fraction of control) in assay [14] was -0.155 (inactive). Moreover, in assay [16], the differentiation response is -0.18% (inactive).

In the case of `O=C1CN(O)C=C2N=c3ccccc3=C2N1c1ccc([N+](=O)[O-])cc1`, the percent of DMSO control GFP in assay [1] is 106% (inactive). In addition, the GFP response vs DMSO was 108% (inactive) in [2] and 101% (inactive) in assay [4]. In assay [3], the percent response of DMSO control is 107% (inactive). Also, the GFP response, % of DMSO in assay [5] is 107% (inactive). This compound yielded a double positive events in assay [6] of 61.3%. Also, in [6], the vesicle binding response was 124% (inactive). In addition, the inhibition in assay [7] was -17.2% (inactive); in assay [11], -5.08% (inactive); in assay [15], 19% (inactive). Moreover, in [8], the superoxide response (% of plate) was 106% (inactive). Moreover, the aptamer binding inhibition in assay [9] is 2% (inactive). The results for the response in assay [10] and in assay [12] were -10.9% (inactive) and 1% (inactive), respectively. For the same compound, the binding (% of control) in assay [13] is 100% (inactive). The efflux inhibition (fraction of control) in assay [14] was -0.13 (inactive). Besides, in [16], the differentiation response was -3.11% (inactive).

As to `c1coc(-c2nnc3n2C2(CCCC2)Cc2ccccc2-3)c1`, in [1], the percent of DMSO control GFP is 94.2% (inactive). In addition, the GFP response vs DMSO is 114% (inactive) in [2] and 82.5% (inactive) in assay [4]. Also, the percent response of DMSO control in assay [3] is 97.9% (inactive). The GFP response, % of DMSO in assay [5] is 91.5% (inactive). Besides, in [6], the double positive events came out at 73.1%. The vesicle binding response in assay [6] is 279% (inactive). Besides, the inhibition was 25.9% (inactive) in assay [7], -13.2% (inactive) in assay [11] and 14% (inactive) in assay [15]. For the same compound, in assay [8], the superoxide response (% of plate) is 91.6% (inactive). Moreover, in assay [9], the aptamer binding inhibition is 4% (inactive). Moreover, the response was -2% (inactive) in [10] and 0.46% (inactive) in assay [12]. For the same compound, in assay [13], the binding (% of control) is 109% (inactive). The efflux inhibition (fraction of control) in [14] is -0.6 (inactive). The differentiation response in assay [16] is 3.28% (inactive).
